Source: PubChem (Sanford-Burnham Center for Chemical Genomics)
KKLEB cytotox: cytotoxicity in KKLEB CF airway cells, primary screen, cytotoxicity control for CF NF-kB inhibitor project, cell-based, uHTS, fluorescence assay plates | KKLEB CF airway cells viability, ATPlite luminescence, overnight; active compounds read low; cells stimulated with P. aeruginosa culture filtrate | activity change (cytotoxicity), % at 5 µM | hit rate 0.36% among 360,000 | AID 602141, 2011;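 active = corrected activity change at or below -50% at 5 µM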
HIF-2a inh: HIF-2a reporter inhibitors, primary screen, luminescence, 786-0 RCC cells. 786-0 RCC cells HIF-2a reporter, luciferase luminescence, overnight. inhibition, % at 18.8 µM. hit rate 0.72% among 360,000. AID 624352, 2012;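 active = inhibition of the luminescence signal of 40% or more relative to plate controls, in a single-dose primary screen at 18.75 µM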
TROY signal inh: inhibitors of TROY-driven NF-kB signaling, primary screen, Q293 LMP1-TROYcd cells, NF-kB luciferase, uHTS; AID 1347056, 2019; Q293 LMP1-TROYcd NF-kB luciferase reporter, 4 h; hit rate 0.98% among 360,000; inhibition, % at 10 µM;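 active = compounds whose plate-normalised and pattern-corrected inhibition of the luciferase reporter signal at the single screening dose is 50% or more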
Peg3 prom inh-1: Peg3 promoter-driven luciferase inhibitors, primary screen, cell-based, HeLa, luciferase luminescence | HeLa PEG-Prom luciferase reporter, overnight | inhibition, % at 20 µM | hit rate 1.7% among 360,000;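 active = inhibition of at least 50% at 20 µM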
TWEAK-Fn14 inh: inhibitors of TWEAK-Fn14 signaling, primary screen, luciferase reporter cells, uHTS | hit rate 2% among 360,000 | AID 1159606, 2016 | TWEAK-stimulated Fn14 reporter cells, luciferase luminescence, 8 h | inhibition, % at 10 µM; in the data active = inhibition above about 50%
CF NFkB inh: inhibitors of PAF-induced NF-kB signaling, primary screen, cell-based, GFP fluorescence, uHTS. KKLEB NF-kB-GFP reporter, GFP fluorescence overnight. inhibition, % at 5 µM. hit rate 0.86% among 360,000. AID 588850, 2011;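 active = at least 50% inhibition at 5 µM, scaled per plate between neutral and stimulator controls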;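 note: PAF is a Pseudomonas aeruginosa culture filtrate used as stimulus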
Peg3 prom inh-2: Peg3 promoter reporter inhibitors, retest, confirmation, cell-based, HeLa, luciferase reporter, single concentration; inhibition, % at 20 µM; HeLa PEG-Prom luciferase reporter, luminescence, overnight; hit rate 84% among 1,300; shares compounds with Peg3 prom inh-1;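 active = at 20 µM dose, 40% or more inhibition averaged across four replicates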
CF NFkB inh conf: inhibitors of PAF-induced NF-kB signaling, retest, confirmation, cell-based, GFP fluorescence, single concentration | shares compounds with CF NFkB inh | hit rate 64% among 1,300 | KKLEB CF airway cells, overnight | inhibition, % at 5 µM; in the data active = inhibition above about 40%;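 note: stimulus PAF is a Pseudomonas aeruginosa filtrate and not platelet activating factor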
Each line names hits and unclear results; the compound was inactive in the other large screens (follow-up assays come after a bar, where shown). This is a sample that favours compounds with a hit; in the whole collection about 3.9% have one here.

O=C(Nc1ccc(-c2nc3ncccc3o2)cc1)c1ccc([N+](=O)[O-])o1	Peg3 prom inh-1 100.0, CF NFkB inh 85.8 | Peg3 prom inh-2 inactive | CF NFkB inh conf inactive
CCNc1nc(NC(C)C)nc(-c2ccncc2)n1	none
COc1ccccc1NC(=S)NCCc1c[nH]c2ccccc12	none
CSc1nc(=S)n(Cc2ccccc2)c(C)c1C(C)=O	none
CCc1nccn1C(=O)c1cnn2c(C(F)F)cc(-c3ccc(C)cc3)nc12	Peg3 prom inh-1 61.3, TWEAK-Fn14 inh 54.4, CF NFkB inh 68.1 | Peg3 prom inh-2 92.6 | CF NFkB inh conf 91.1
O=S(=O)(NCCSc1nc2ccccc2o1)c1ccccc1	none
COc1ccc(F)cc1CN1CCN(C(=O)CCC(=O)Nc2nnc(C3CCCCC3)s2)CC1	none
COc1ccc(Nc2nc(-c3ccccc3)nc3ccccc23)cc1S(=O)(=O)N1CCOCC1	Peg3 prom inh-1 62.4, CF NFkB inh 89.4 | Peg3 prom inh-2 58.9 | CF NFkB inh conf 74.6
O=C1C=CC(=O)N1c1ccc(-c2nc3ccccc3o2)cc1	Peg3 prom inh-1 108.0, CF NFkB inh 50.8 | Peg3 prom inh-2 97.3 | CF NFkB inh conf inactive
C=CCN1c2ccccc2[C@]23C[C@@H](C(=O)OC)N(C(=O)OCC)C2=NC(C(=O)OC)=C(C(=O)OC)[C@H]13	none
COc1ccc(C2=Nn3c(nnc3-c3cc(C)[nH]n3)SC2)cc1	none
CC(C)(C)OC(=O)CC(S(=O)(=O)c1ccccc1)S(=O)(=O)c1ccccc1	Peg3 prom inh-1 82, CF NFkB inh 86 | Peg3 prom inh-2 97 | CF NFkB inh conf inactive
Cc1cc(C)c(C#N)c(SCC(=O)c2ccc(Cl)cc2Cl)n1	Peg3 prom inh-1 60.0, TWEAK-Fn14 inh 57.3, CF NFkB inh 71.6 | CF NFkB inh conf 67.2
COc1ccc(C(O)(CC(C)C)C(CN2CCOCC2)c2ccccc2)cc1 (stereo unspecified)	Peg3 prom inh-1 71 | Peg3 prom inh-2 73
COC(C/C=C/C(=O)[C@H](C)OCc1ccccc1)OC	CF NFkB inh 58 | CF NFkB inh conf inactive
O=C(COC(=O)Cc1c(Cl)cccc1Cl)NCc1ccco1	none
CN(C)C(CNC(=O)C1CCN(S(=O)(=O)c2cccc(C(F)(F)F)c2)CC1)c1ccccc1 (stereo unspecified)	none
CS(=O)(=O)c1ccc2nc(NC(=O)CCS(=O)(=O)c3ccccc3)sc2c1	Peg3 prom inh-1 71.2, CF NFkB inh 75.1 | Peg3 prom inh-2 46.6 | CF NFkB inh conf 63.6
CC(=O)Nc1ccccc1-c1nnc(SCc2ccccc2Cl)[nH]c1=O	none
CCC(C)Oc1cc(-c2ccnc(Nc3cccc(Cl)c3)n2)ccn1 (stereo unspecified)	Peg3 prom inh-1 100, TWEAK-Fn14 inh 91, CF NFkB inh 99 | Peg3 prom inh-2 92 | CF NFkB inh conf 105
COc1ccccc1CNC(=O)COc1ccc(C)cc1	none
C[C@@H]1CN([C@H](C)CO)C(=O)c2cc(NC(=O)Cc3ccccc3)ccc2O[C@H]1CN(C)Cc1ccc(Oc2ccccc2)cc1	none
O=C1COc2ccc(C(=O)CSc3nc4ccccc4c(=O)n3-c3ccc(Cl)c(Cl)c3)cc2N1	Peg3 prom inh-1 76, CF NFkB inh 55 | Peg3 prom inh-2 inactive | CF NFkB inh conf inactive
